High-throughput results deposited in PubChem BioAssay by The Scripps Research Institute Molecular Screening Center.
In the library only some 4.8% were active in any assay of this set; here they are far more common.
DAX1 inh-1: DAX1 (NR0B1) inhibition, primary screen; HEK293T StAR-luciferase reporter, SF-1/DAX-1 repression relief; inhibition, % at 6.8 µM; hit rate 1.1% among 370,000;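 active = inhibition above the mean over all tested compounds plus 3 SD, cut at about 3.6% in these data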;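 note: higher inhibition means more luminescence from relief of DAX-1 repression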
ssDAF-12 act: activators of S. stercoralis DAF-12 nuclear receptor; HEK293 ssDAF-12/GRIP1 lit1-tk-luc reporter, luminescence; % of 3 µM dafachronic acid response; hit rate 1% among 370,000; activation, % at 6.8 µM; AID 652126;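 active = activation above the mean over all tested compounds plus 3 SD, cut at about 0.9% in these data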
hgDAF-12 ag: agonists of H. glycines DAF-12 nuclear receptor; HEK293 GAL4-hgDAF12 UAS-luciferase reporter, agonist luminescence; normalized to butyrate control; activation, % at 6.8 µM; hit rate 1.8% among 370,000; AID 687014;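 active = activation above a cutoff set at the mean of all screened compounds plus 3 SD, cut at about 10% in these data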
hcDAF12 agonist: H. contortus DAF-12 activation, primary screen. HEK293 hcDAF-12 lit1-tk-luc reporter, luminescence; 0% DMSO, 100% Δ7-dafachronic acid. activation, % at 6.8 µM. hit rate 1.4% among 370,000. AID 652067;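 active = activation above the mean of all tested compounds plus 3 SD, cut at about 5.5% in these data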
SMARCA2 act: activators of SMARCA2 function | MG213 cells, MMTV-luciferase reporter, dexamethasone, overnight | activation, % at 9.1 µM | hit rate 1% among 370,000; in the data active = activation above about 7.8%
DAX1 inh-2: inhibits human nuclear receptor DAX1. HEK293 Gal4-DAX1 luciferase reporter, luminescence. hit rate 0.99% among 340,000. P51843. inhibition, % at 6.75 µM;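 active = inhibition above the mean over all tested compounds plus 3 SD, cut at about 4.2% in these data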;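 note: inhibition shows as a rise in luminescence from relieved DAX1 repression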
Target sequence (P51843 207-470 limits assumed): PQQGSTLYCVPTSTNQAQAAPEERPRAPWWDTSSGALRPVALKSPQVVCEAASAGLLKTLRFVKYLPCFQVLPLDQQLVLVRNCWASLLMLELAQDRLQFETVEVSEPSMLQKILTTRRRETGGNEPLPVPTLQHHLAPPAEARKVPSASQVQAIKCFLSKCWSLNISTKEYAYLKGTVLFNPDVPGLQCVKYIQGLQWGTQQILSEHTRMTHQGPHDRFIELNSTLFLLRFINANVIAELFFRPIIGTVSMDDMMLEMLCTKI
DAX1 inh confirm: NR0B1 (human) inhibition, confirmation; shares compounds with DAX1 inh-1; HEK293T StAR-promoter luciferase reporter, SF-1/DAX-1 repression; inhibition, % at 6.8 µM; hit rate 87% among 2,400;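 active = inhibition above the average of every tested compound plus 3 SD, cut at about 3.8% in these data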;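 note: active compounds raise luminescence by relieving repression of the StAR reporter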
SF1 mutant ctr: nonselective inhibitor or artifact in SF-1 mutant DAX1 counter-screen. inhibition, % at 6.8 µM. shares compounds with DAX1 inh-1. hit rate 78% among 2,400. HEK293 StAR-luciferase, SF-1 AF2 mutant, luminescence;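 active = inhibition above the mean of all tested compounds plus 3 SD, cut at about 3% in these data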
SMARCA2 act conf: SMARCA2 activation, confirmation screen | shares compounds with SMARCA2 act | MG213 cells, MMTV-luciferase with dexamethasone, luminescence, overnight; MG213 cells expressing E1A, Rb sequestered; DMSO wells 0%, reference activator 100% | activation, % at 9.1 µM | hit rate 30% among 3,500;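 active = activation above its plate's cutoff, the mean activation of tested wells plus 3 SD, cut at about 7.9% in these data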
GAL4-VP16 Luc: counter-screen for SMARCA2 activators: GAL4-VP16 luciferase reporter activation. activation, % at 9.1 µM. hit rate 41% among 3,500. shares compounds with SMARCA2 act. HEK293 GAL4-VP16 pG5luc reporter, luciferase luminescence; scaled: DMSO wells 0%, SAHA wells 100%;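 active = activation above the solvent-only control well mean plus 3 SD, averaged across control plates, cut at about 5.2% in these data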
LXRb hcDAF ctr: LXR-beta agonism as hcDAF-12 counter-screen; shares compounds with hcDAF12 agonist; HEK293 Gal4-LXR tk-luc reporter, luminescence, 24 h; normalized: DMSO 0%, positive control 100%; activation, % at 6.8 µM; 3,400 tested, under 10 active;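 active = mean percent activation of the reporter above a cutoff set as the average over tested compounds plus their standard deviation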
Target sequence (P55055 whole entry, looked up, the tested form may be a part): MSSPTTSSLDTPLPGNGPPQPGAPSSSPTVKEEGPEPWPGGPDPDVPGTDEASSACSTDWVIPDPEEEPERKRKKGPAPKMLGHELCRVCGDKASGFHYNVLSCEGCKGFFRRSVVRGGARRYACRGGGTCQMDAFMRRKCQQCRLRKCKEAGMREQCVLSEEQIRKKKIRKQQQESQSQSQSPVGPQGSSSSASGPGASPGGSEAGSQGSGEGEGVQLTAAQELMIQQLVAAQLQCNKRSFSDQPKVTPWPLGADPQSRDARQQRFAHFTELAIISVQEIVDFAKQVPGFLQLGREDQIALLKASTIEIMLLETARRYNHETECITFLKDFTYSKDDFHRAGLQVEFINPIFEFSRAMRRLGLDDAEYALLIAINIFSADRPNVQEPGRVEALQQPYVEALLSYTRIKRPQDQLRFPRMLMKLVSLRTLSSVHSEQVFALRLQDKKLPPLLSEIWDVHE
hcDAF12 conf: confirmation of H. contortus DAF-12 agonists; shares compounds with hcDAF12 agonist; HEK293 hcDAF-12 lit1-tk-luc reporter, luminescence; % of Δ7-dafachronic acid response; activation, % at 6.8 µM; hit rate 61% among 3,400;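 active = mean activation across triplicate tests above the threshold derived from the earlier primary screen, cut at about 5.5% in these data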
hgDAF12 conf: confirmation of H. glycines DAF-12 agonists | HEK293 GAL4-hgDAF12 luciferase reporter, agonist mode; percent of butyrate response | shares compounds with hgDAF-12 ag | activation, % at 6.8 µM | hit rate 80% among 3,300;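 active = mean activation over triplicate wells above the hit cutoff derived from the earlier primary screen, cut at about 11% in these data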
LXRb DAF12 ctr: activates human LXR-beta, counter-screen for DAF-12 agonists. HEK293 Gal4-LXR luciferase reporter, 24 h. AID 743051. shares compounds with hgDAF-12 ag. 3,300 tested, under 10 active. activation, % at 6.8 µM;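 active = mean activation of the triplicate above a set limit carried over from the primary screen, none filed active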
Hits are given with their value; . = inactive; / = no result shown.

SMILES | DAX1 inh-1 | ssDAF-12 act | hgDAF-12 ag | hcDAF12 agonist | SMARCA2 act | DAX1 inh-2 | DAX1 inh confirm | SF1 mutant ctr | LXRb hcDAF ctr | hcDAF12 conf | hgDAF12 conf | LXRb DAF12 ctr | others
COc1ccc(CNc2ncccc2[N+](=O)[O-])cc1 | . | . | . | . | . | . | / | / | / | / | / | /
COc1cc(SC)ccc1C(=O)Nc1ccccn1 | 5.0 | 1.0 | 18.9 | 10.0 | . | . | 9.6 | 5.2 | . | 7.2 | 13.7 | .
Cn1ccnc1SCC(=O)N1CCc2ccccc21 | 5.5 | . | 20 | . | 8.2 | . | 7.1 | 5.6 | / | / | . | . | SMARCA2 act conf=11;GAL4-VP16 Luc=8.7
CCOC(=O)CC[C@@]1(C(=O)OCC)C[C@@H](CC(=O)N2CCN(C(=O)c3ccco3)CC2)C(=O)N2CCCC=C21 | . | . | . | . | . | / | / | / | / | / | / | /
COC(=O)[C@]1(C)CN(C(=O)OC(C)(C)C)C2=C1C(=O)C[C@@](C)(C(=O)OC(C)(C)C)C2 | . | . | . | . | . | / | / | / | / | / | / | /
Cc1cc2c(cc1C)NC(=O)C(C)CN2 (configuration not stated) | 5.7 | 3.0 | 19.6 | 12.0 | . | . | 15.8 | 7.9 | . | 11.2 | 13.6 | .
CCS(=O)(=O)Nc1cc(-c2nc3cccnc3s2)ccc1C | 6.4 | . | 22 | 8.3 | . | . | 8.9 | 7.7 | . | 5.6 | 16 | .
COc1ccc(C(=O)O/N=C(\N)c2ccccn2)c(OC)c1 | . | . | . | . | . | . | / | / | / | / | / | /
COc1cc(SC)ccc1C(=O)Nc1ccc(C)cc1 | 5.5 | 2.1 | 18.0 | 14.1 | . | 7.1 | 12.8 | 9.9 | . | 13.2 | 20.1 | .
CN(C)c1ccc(C=Cc2cnccn2)cc1 | 6.7 | . | 18.3 | . | . | . | 16.2 | 9.8 | / | / | 16.0 | .
O=C(Nc1ccccc1Cl)c1ccc2c(=O)n3c(nc2c1)CCC3 | 12 | . | 15 | . | . | . | 8.8 | 5.0 | / | / | 14 | .
Cc1ccc2nc(-c3ccc(NC(=O)CN(c4ccccc4C)S(C)(=O)=O)cc3)sc2c1 | 4.8 | 1.0 | 15.4 | . | . | . | 8.0 | 5.4 | / | / | 20.1 | .
Nc1c2c(nc3sc4c(c13)CCCCC4)CCCCC2 | 5.0 | . | 16 | 5.8 | . | . | 8.7 | 3.5 | / | / | 16 | .
Cc1ccc(NC(=O)N2CCC(N(C)CCC(C)C)CC2)cc1F | . | . | . | . | . | / | / | / | / | / | / | /
COc1cc(C(C[N+](=O)[O-])c2c(C)[nH]c3ccccc23)cc(OC)c1OC (configuration not stated) | . | . | . | . | . | . | / | / | / | / | / | /
Cc1ccc(-n2c(SCC(=O)Nc3ccc(S(=O)(=O)Nc4nccs4)cc3)nnc2-c2cccs2)cc1 | . | . | . | . | . | / | / | / | / | / | / | /
OCCN1CCN(c2cnc(-c3ccsc3)cn2)CC1 | 5.9 | . | 17 | . | . | / | 10.0 | 6.2 | / | / | 13 | .
Cc1ccc(C(=O)NCCC(=O)N2CCC3(CC2)NCCc2[nH]cnc23)cc1 | . | . | . | . | . | . | / | / | / | / | / | /
OC1COC(OCC2OC(OCc3ccccc3)C(O)C(O)C2O)C(O)C1O (configuration not stated) | . | . | . | . | . | . | / | / | / | / | / | /
O=C1Nc2ccccc2N(C(=O)c2c(F)cccc2F)C1c1nc2ccccc2[nH]1 (configuration not stated) | 13.8 | . | 23.3 | . | 10.4 | / | 4.2 | 3.1 | / | / | 10.6 | . | SMARCA2 act conf=.;GAL4-VP16 Luc=10.1
Clc1ccc(-n2ncc3c(NCC4CCCO4)ncnc32)cc1 (configuration not stated) | 7.1 | . | 13.7 | . | . | . | 4.6 | . | / | / | 17.0 | .
O=C(Nc1ccccc1N1CCOCC1)c1ccc(N2CCOCC2)c([N+](=O)[O-])c1 | . | . | . | . | . | . | / | / | / | / | / | /
Cc1ccc(S(=O)(=O)NCc2cn3c(C)csc3n2)cc1 | . | . | . | . | . | . | / | / | / | / | / | /
COC(=O)c1cc2c(c3c4cc(OC)ccc4n(S(=O)(=O)c4cccc(C)c4)c13)C(=O)N(C)C2 | . | . | . | . | . | / | / | / | / | / | / | /
COc1cc(Cl)cc(/C=C/c2ccc3ccccc3n2)c1OC(C)=O | 5.1 | . | 20.9 | . | . | . | 10.8 | 5.3 | / | / | 12.8 | .
SMILES | DAX1 inh-1 | ssDAF-12 act | hgDAF-12 ag | hcDAF12 agonist | SMARCA2 act | DAX1 inh-2 | DAX1 inh confirm | SF1 mutant ctr | LXRb hcDAF ctr | hcDAF12 conf | hgDAF12 conf | LXRb DAF12 ctr | others
c1ccc2sc(Nc3nc4cc5c(cc4s3)OCO5)nc2c1 | 5.4 | 2.3 | 18 | 7.4 | . | . | 12 | 7.8 | . | 8.2 | 17 | .
COc1ccc(NC(=O)N2CCc3ccccc32)cc1 | 5.1 | 1.0 | 16.0 | 9.1 | . | . | 15.2 | 5.8 | . | 7.4 | 17.7 | .
COc1ccc(C=NNc2nc3ccccc3s2)cc1 | 11 | 0.9 | 17 | 14 | . | . | 22 | 12 | . | 13 | 16 | .
CC(=O)c1cccc(NC(=S)Nc2cccc3ccccc23)c1 | . | . | . | . | . | . | / | / | / | / | / | /
Cc1ccsc1/C=N/NC(=O)C(O)c1ccccc1 (configuration not stated) | . | . | . | . | . | . | / | / | / | / | / | /
c1ccc(-c2nnc(-c3ccncc3)o2)cc1 | . | . | . | . | . | . | / | / | / | / | / | /
